# Results reported in PubChem BioAssay (NCI).
# The panel holds about 83,000 compounds, 20% with a hit somewhere; the sample as a whole holds those more often.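 Assay: single dose, 48 h. Readout: percent growth (0 = no net growth; negative = cell death). Active: <10.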 Active and inactive are the calls of the source.
# Tested on: NCI-H460 lung
# Experiment: NCI-60 one-dose screen, 48 h (100 = growth as untreated, 0 = no growth, -100 = all killed)
# Details: 10 µM unless noted
# Protocol: Growth inhibition of the NCI-H460 human Non-Small Cell Lung tumor cell line is measured as a screen for anti-cancer activity. Cells are grown in 96 well plates and exposed to the test compound for 48 hours. Compounds are tested at a single concentration, which is 10^-5 M for most compounds. The reported endpoint is percent growth (GI% or GIPRCNT), where numbers from 0 - 100% represent growth inhibition, and numbers from -100% - 0 represent cell death. For example, a value of 40 represents 60% growth inhibition. A value of 0 means no net growth occurred over the course of the experiment. A value of -40 indicates 40% of cells at the beginning of the experiment died by the end of the experiment. A value of -100 means all cells are dead at the end of the experiment.
# NCI-60 Human Tumor Cell Lines Screen was performed using the standard one-dose NCI protocol, which is described in more detail at https://dtp.cancer.gov/discovery_development/nci-60/default.htm.
# Compounds with GIPRCNT values below 10 were considered active. Activity score was based on GIPRCNT using the following formula: […]
# Score is 0 for GIPRCNT values of 100 or above, 50 for GIPRCNT values of 0, and 100 for GIPRCNT values of -100.
row,SMILES,growth
1,CC(=O)O[C@H](C[C@H](C(C)C)N(C)C(=O)[C@@H](NC(=O)[C@H]1CCCN1C)C(C)C)c1nc(C(=O)N[C@@H](Cc2ccccc2)C[C@H](C)C(=O)O)c(C)s1,5.67% (active)
2,CC[C@H](C)[C@H](NC(=O)[C@H]1CCCCN1C)C(=O)N(C)[C@H](CCc1nc(C(=O)N[C@@H](Cc2ccccc2)C[C@H](C)C(=O)OC)cs1)C(C)C,6.43% (active)
3,Cc1ccc(Nc2nc3c(s2)C2=CC[C@@H]4[C@H](CC[C@]5(C)C(=O)CC[C@@H]45)[C@@]2(C)CC3)cc1,38.9% (inactive)
4,C=CCCCN=C=S,47.9% (inactive)
5,CCOP(=O)(Cc1ccc(C#N)cc1)OCC,108% (inactive)
6,Cn1cc(C=O)c2nccnc21,104% (inactive)
7,COC(=O)[C@@H](C)C[C@H](Cc1ccccc1)NC(=O)c1csc([C@@H](C[C@H](C(C)C)N(C)C(=O)C2(NC(=O)[C@H]3CCCCN3C)CCC2)OC(C)=O)n1,4.21% (active)
8,CCC[CH2][Sn]([CH2]CCC)([CH2]CCC)[O]c1ccc(Cl)cc1Cl,-84.8% (active)
9,COC(=O)C1OC(Oc2ccc(N(CCCl)CCCl)cc2)C(OC(C)=O)C(OC(C)=O)C1OC(C)=O (stereo not given),29.3% (inactive)
10,COC(=O)CCc1c[nH]c2ccc(N(CCCl)CCCl)cc12,17.4% (inactive)
11,CC1=C([Te]c2ccc(O)cc2)C(=O)c2ccccc2C1=O,-27.6% (active)
12,O=C1CNC(c2ccccc2)c2cc(Cl)ccc2N1 (stereo not given),110% (inactive)
13,CN(C)C1C(=O)C(C(N)=O)=C(O)C2(O)C(=O)C3=C(O)c4c(O)cccc4C(C)(O)C3CC12.[Cl][Sb]([Cl])[Cl] (stereo not given),4.47% (active)
14,CC12CCC3C(CCC4=CC(=O)CCC43CF)C1CCC2=O (stereo not given),109% (inactive)
15,N#C[S-].[Au+].c1ccc(CN2[CH-]N(Cc3ccccc3)C(c3ccccc3)=C2c2ccccc2)cc1,4.03% (active)
16,COC(=O)CCC1=C(C)c2cc3[n-]c(cc4nc(cc5[n-]c(cc1n2)c(CCC(=O)OC)c5C)C=C4C)cc3C.[Cd+2],-27.3% (active)
17,CC(CC1CCCCC1)NCc1ccccc1 (stereo not given),105% (inactive)
18,C=CC[Se]C(=O)c1ccccc1OC(C)=O,-13.4% (active)
19,NC(=S)c1cn(C2OC(CO)C(O)C2O)c2ncnc(N)c12 (stereo not given),3.97% (active)
20,O=[As](O)(O)c1ccccc1[As](=O)(O)O,116% (inactive)

row,SMILES,growth
1,CNCc1cccnc1,114% (inactive)
2,COC(=O)[C@H](Cc1ccccc1)NC(=O)c1csc([C@@H](C[C@H](C(C)C)N(C)C(=O)[C@@H](NC(=O)[C@H]2CCCN2C)C2CC2)OC(C)=O)n1,4.53% (active)
3,CCNc1nc(Cl)nc(NCC)n1,102% (inactive)
4,Cc1cc(C)cc(Nc2nc3c(s2)CC[C@@]2(C)C3=CC[C@@H]3[C@@H]2CC[C@]2(C)C(=O)CC[C@@H]32)c1,49.5% (inactive)
5,CCOc1ccc(/C=C/[N+](=O)[O-])cc1,98.2% (inactive)
6,CCOC(=O)CCC(NC(=O)C(Cc1ccc(N(CCCl)CCCl)cc1)NC=O)C(=O)OCC (stereo not given),8.71% (active)
7,COC(=O)[C@@H](C)C[C@H](Cc1cn(C)c2ccccc12)NC(=O)c1csc([C@@H](C[C@H](C(C)C)N(C)C(=O)[C@@H](NC(=O)[C@H]2CCCCN2C)C(C)C)OC(C)=O)n1,7.12% (active)
8,N#CC1(c2ccccc2)CCN(Cc2ccccc2)CC1,104% (inactive)
9,Cc1ccc(S(=O)(=O)C(Cl)(Cl)Cl)cc1,104% (inactive)
10,COC(=O)[C@@H](C)C[C@H](Cc1ccccc1)NC(=O)c1csc([C@@H](C[C@H](C(C)C)N(C)C(=O)[C@@H](NC(=O)[C@H]2CCCCN2C)C2CCCCC2)OC(C)=O)n1,1.05% (active)
11,CC[C@]12C=CCN3CC[C@@]4(c5ccc(OC)cc5N(C)[C@H]4[C@@](O)(C(=O)OC)[C@@H]1OC(=O)CCCC[P+](c1ccccc1)(c1ccccc1)c1ccccc1)[C@@H]32,18.4% (inactive)
12,C=CC12CCN(CC1)C(C(O)c1ccnc3ccc(OC)cc13)C2 (stereo not given),89% (inactive)
13,O=[N+]([O-])c1ccc(OP(=O)(CCl)N(CCCl)CCCl)cc1 (stereo not given),105% (inactive)
14,Nc1nc([Se])c2ncn(C3OC(CO)C(O)C3O)c2n1 (stereo not given),27.4% (inactive)
15,COC(=O)[C@@H](C)C[C@H](Cc1ccccc1)NC(=O)c1nc([C@@H](C[C@H](C(C)C)N(C)C(=O)[C@@H](NC(=O)[C@H]2CCCN2C)C(C)C)OC(C)=O)sc1C,7.21% (active)
16,CCOC(=O)[C@@H](C)C[C@H](Cc1ccccc1)NC(=O)c1csc([C@@H](C[C@H](C(C)C)N(C)C(=O)[C@H](CC)NC(=O)[C@H]2CCCCN2C)OC(C)=O)n1,6.53% (active)
17,COc1ccc(/C=C\c2cc(OC)c(OC)c(OC)c2)cc1NC(=O)/C=C/c1cc(OC)c(OC)c(OC)c1,55.2% (inactive)
18,Fc1ccc2c(c1)c(-c1nc(-c3c[nH]c4ncccc34)cs1)cn2CCN1CCOCC1,59.8% (inactive)
19,O=C(CCCCCCC(=O)Nc1ccc(N(CCCl)CCCl)cc1)NO,14.5% (inactive)
20,COc1cc(/C=C\c2cc(OC)c(OC)c(OC)c2)cc(NS(=O)(=O)c2cccc(Cl)c2)c1OC,6.99% (active)
